Measurements reported in PubChem BioAssay (NCATS).
Inconclusive results are not listed. Active and inactive are the calls of the source. Unless noted, calls come from the whole dose curve; as a rule, active = well fitted curve in the direction sought with a large enough effect; inconclusive = small, poorly fitted or top-dose-only effect, or another doubt; inactive = no such curve, though single readings can be large; an effect the other way counts as inactive or inconclusive.

Columns and labels:
[1] = qHTS for differential inhibitors of proliferation of Plasmodium falciparum line HB3 (AID 1886); conditions: Potency: Plasmodium falciparum HB3 proliferation inhibition;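 note: parasites grown with compound for 72 h before SYBR Green readout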
[2] = qHTS Assay for Modulators of Human Peripheral Myelin Protein 22 (PMP22) Expression/Activity (AID 1967; active = well fitted curve in the direction sought with a large enough effect in the signal ratio; the % refers to the signal ratio)
Procedure, shortened: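 Mouse MSC80 Schwann line, Pmp22 promoter–CBG68 reporter, EF-alpha–CBR internal control. 24h compound exposure, 37 °C/5% CO2, DMEM + 10% FBS. Readout: corrected green/red luminescence ratio, normalized to untreated cells; concentration-response curves fitted and classified.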

[3] = biological target: Ferritin light chain (Equus caballus) (UniProt P02791); assay: qHTS Validation Assay for Identification of Novel General Anesthetics (AID 2323); note: series mostly up to about 77 µM
Sequence of Ferritin light chain (Equus caballus) (P02791 2-175 limits assumed): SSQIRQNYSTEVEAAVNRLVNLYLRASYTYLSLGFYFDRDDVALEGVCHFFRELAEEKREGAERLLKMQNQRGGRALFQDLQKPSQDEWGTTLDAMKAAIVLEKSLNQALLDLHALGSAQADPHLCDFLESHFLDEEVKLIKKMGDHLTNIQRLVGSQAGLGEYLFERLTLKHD
Procedure, shortened: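 10 uM horse-spleen apoferritin + 1-AMA (50% saturated, PBS); cpd pin-transferred, 10 min RT. Ex 380/Em 535 nm endpoint. Activity normalized between free 1-AMA and 1-AMA/apoferritin; 4-parameter Hill fit of concentration-response.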

[4] = biological target: ATP-dependent DNA helicase Q1 (Homo sapiens) (UniProt P46063); assay: qHTS Validation Assay for Inhibitors of RecQ-Like Dna Helicase 1 (RECQ1) (AID 2353)
Procedure, shortened: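 RECQ1T1 50 nM; forked duplex (20 bp + 30-nt ss tails) 200 nM, ATP 2 mM final; pH 8.0, 2 mM MgCl2, 2.5 ug/ml poly(dI-dC); 15 min compound preincubation; discontinuous kinetic read over 2 h at RT.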

[5] = biological target: RecQ-like DNA helicase BLM (Homo sapiens) (UniProt P54132); assay: qHTS Validation Assay for Inhibitors of Bloom's syndrome helicase (BLM) (AID 2364)
Sequence of RecQ-like DNA helicase BLM (Homo sapiens) (P54132 whole entry, looked up): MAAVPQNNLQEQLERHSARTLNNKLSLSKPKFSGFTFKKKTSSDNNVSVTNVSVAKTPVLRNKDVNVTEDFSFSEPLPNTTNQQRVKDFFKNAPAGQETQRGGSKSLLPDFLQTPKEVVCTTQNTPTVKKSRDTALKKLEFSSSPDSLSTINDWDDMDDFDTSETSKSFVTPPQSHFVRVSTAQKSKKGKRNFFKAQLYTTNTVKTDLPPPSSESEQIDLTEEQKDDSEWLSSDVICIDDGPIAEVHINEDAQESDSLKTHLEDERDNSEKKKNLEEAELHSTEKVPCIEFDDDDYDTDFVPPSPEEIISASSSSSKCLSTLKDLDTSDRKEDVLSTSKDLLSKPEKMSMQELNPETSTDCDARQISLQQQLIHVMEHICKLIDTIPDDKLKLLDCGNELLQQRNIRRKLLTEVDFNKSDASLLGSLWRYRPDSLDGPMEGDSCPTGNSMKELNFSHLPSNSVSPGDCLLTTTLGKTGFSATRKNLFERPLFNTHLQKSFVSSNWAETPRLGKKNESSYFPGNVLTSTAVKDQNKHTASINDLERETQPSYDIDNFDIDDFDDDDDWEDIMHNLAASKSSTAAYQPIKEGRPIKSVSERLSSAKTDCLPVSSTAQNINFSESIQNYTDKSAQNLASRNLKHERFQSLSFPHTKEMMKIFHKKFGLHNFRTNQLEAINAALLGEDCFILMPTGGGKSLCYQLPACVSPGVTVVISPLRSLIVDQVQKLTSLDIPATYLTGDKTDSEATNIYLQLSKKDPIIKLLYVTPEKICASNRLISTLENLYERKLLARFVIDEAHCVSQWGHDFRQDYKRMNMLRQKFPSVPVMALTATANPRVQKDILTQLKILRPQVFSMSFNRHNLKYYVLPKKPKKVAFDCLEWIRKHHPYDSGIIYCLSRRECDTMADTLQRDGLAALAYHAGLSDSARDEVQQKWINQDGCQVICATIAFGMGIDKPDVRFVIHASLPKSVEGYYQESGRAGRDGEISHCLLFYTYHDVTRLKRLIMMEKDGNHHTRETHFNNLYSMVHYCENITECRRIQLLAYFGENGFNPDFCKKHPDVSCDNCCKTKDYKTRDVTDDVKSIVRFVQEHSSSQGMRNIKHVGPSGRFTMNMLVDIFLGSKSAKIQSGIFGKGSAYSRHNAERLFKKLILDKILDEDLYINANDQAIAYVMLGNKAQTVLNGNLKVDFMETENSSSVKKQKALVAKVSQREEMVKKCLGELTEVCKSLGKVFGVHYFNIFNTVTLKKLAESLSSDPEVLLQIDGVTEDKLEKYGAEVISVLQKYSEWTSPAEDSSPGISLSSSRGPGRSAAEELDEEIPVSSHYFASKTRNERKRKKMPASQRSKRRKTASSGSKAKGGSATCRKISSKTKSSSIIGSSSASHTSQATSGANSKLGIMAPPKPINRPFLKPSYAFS
Procedure, shortened: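 50 nM BLM preincubated 15 min at room temperature with compound in pH 8.0 Tris buffer containing 2.5 ug/ml poly(dI-dC); started with 200 nM TAMRA/BHQ-2 forked duplex and 2 mM ATP (final). Unwinding read as TAMRA fluorescence increase, two reads 2 h apart.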

[6] = High Content Imaging Cell-Based qHTS for Inhibitors of the mTORC1 Signaling Pathway in MEF (Tsc2-/-, p53-/-) Cells (AID 2666);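 note: percent of cells scored positive for phospho-rpS6 Ser235/236 immunostaining by imaging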
Procedure, shortened: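 MEF Tsc2-/- p53-/- (empty vector), DMEM/10% FBS; cpd 24 h 37 °C; PFA fix, Alexa-488 p-rpS6 S235/236 Ab, Hoechst; imaged; rapamycin-defined inhibition; % positive cells/well.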

[7] = High Content Imaging Cell-Based qHTS for Inhibitors of the mTORC1 Signaling Pathway in MEF Cells (AID 2667);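 note: Tsc2-/- p53-/- MEFs stably re-expressing wild-type Tsc2 exposed 24 h; series mostly up to about 38 µM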
Procedure, shortened: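 Read-out is the share of phospho-rpS6-positive cells per well, from Hoechst-normalized Alexa-488 Ser235/236 staining imaged on IN Cell. Cells: WT Tsc2-expressing Tsc2-/-, p53-/- MEFs exposed to compound for 24 hrs.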

[8] = Cytometry Cell-Based qHTS for Inhibitors of the mTORC1 Signaling Pathway in MEF cells (AID 2668);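 note: Tsc2-/- p53-/- mouse embryonic fibroblasts stably re-expressing wild-type Tsc2; percent cells positive for phospho-rpS6 Ser235/236 relative to propidium iodide stain; series mostly up to about 38 µM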
Procedure, shortened: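 Read-out: phospho-rpS6 Ser235/236 immunofluorescence normalized to propidium iodide intensity, scored as % active cells against a rapamycin (7.5 nM) threshold. Cells: Tsc2-/-, p53-/- MEFs stably expressing WT Tsc2, compound-treated 24 hrs at 37 degree Celsius.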

[9] = Validation screen for small molecules that induce DNA re-replication in MCF 10A normal breast cells (AID 463097); note: nearly all actives have a fitted effect of over 60% in size
Procedure, shortened: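 250 MCF 10A cells/well; compound pin-transferred; 48 hr, 37 C, 5% CO2; Hoechst 40 min; imaged 405/500-530 nm. Hits = more high-intensity nuclei.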

[10] = biological target: Ubiquitin carboxyl-terminal hydrolase 2 (Homo sapiens) (UniProt O75604); assay: qHTS Validation Assay for Inhibitors of Ubiquitin-specific Protease USP2a Using CHOP2 as the Reporter (AID 463106)
Sequence of Ubiquitin carboxyl-terminal hydrolase 2 (Homo sapiens) (O75604 whole entry, looked up): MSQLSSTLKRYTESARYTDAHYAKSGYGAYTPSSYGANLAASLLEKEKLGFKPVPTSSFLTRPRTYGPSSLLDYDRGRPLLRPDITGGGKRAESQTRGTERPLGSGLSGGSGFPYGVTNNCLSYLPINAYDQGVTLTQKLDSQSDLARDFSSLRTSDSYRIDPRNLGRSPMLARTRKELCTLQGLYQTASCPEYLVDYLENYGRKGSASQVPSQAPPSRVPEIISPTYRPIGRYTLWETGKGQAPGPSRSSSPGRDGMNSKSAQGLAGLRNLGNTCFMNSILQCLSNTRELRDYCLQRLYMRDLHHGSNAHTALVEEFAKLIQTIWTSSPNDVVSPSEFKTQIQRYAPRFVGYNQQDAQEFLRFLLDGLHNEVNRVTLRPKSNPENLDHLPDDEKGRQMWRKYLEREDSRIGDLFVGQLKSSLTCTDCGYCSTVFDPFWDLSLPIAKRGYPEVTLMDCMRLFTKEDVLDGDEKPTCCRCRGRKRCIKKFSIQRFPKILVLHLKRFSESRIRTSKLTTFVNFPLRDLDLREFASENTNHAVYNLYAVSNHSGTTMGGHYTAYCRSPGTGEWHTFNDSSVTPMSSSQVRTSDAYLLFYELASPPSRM
Procedure, shortened: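 Fluorescence read-out at Ex 485nm/Em 531nm after 60min RT, following addition of 25nM Ub-CHOP2 plus 25nM reporter substrate to USP2 core (10nM) pretreated 30min with compound. Data normalized to NEM full inhibition; concentration-response curves fitted.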

[11] = biological target: DNA polymerase III PolC-type (Bacillus subtilis (strain 168)) (UniProt P13267); assay: qHTS Validation Assay for the Inhibitors of DNA Replication in Gram-Positive Bacteria (AID 485295);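 note: reconstituted holoenzyme with PolC plus beta clamp SSB and primase; PicoGreen fluorescence of double-stranded DNA made on primed circular M13 template; series mostly up to about 57 µM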
Sequence of DNA polymerase III PolC-type (Bacillus subtilis (strain 168)) (P13267 whole entry, looked up): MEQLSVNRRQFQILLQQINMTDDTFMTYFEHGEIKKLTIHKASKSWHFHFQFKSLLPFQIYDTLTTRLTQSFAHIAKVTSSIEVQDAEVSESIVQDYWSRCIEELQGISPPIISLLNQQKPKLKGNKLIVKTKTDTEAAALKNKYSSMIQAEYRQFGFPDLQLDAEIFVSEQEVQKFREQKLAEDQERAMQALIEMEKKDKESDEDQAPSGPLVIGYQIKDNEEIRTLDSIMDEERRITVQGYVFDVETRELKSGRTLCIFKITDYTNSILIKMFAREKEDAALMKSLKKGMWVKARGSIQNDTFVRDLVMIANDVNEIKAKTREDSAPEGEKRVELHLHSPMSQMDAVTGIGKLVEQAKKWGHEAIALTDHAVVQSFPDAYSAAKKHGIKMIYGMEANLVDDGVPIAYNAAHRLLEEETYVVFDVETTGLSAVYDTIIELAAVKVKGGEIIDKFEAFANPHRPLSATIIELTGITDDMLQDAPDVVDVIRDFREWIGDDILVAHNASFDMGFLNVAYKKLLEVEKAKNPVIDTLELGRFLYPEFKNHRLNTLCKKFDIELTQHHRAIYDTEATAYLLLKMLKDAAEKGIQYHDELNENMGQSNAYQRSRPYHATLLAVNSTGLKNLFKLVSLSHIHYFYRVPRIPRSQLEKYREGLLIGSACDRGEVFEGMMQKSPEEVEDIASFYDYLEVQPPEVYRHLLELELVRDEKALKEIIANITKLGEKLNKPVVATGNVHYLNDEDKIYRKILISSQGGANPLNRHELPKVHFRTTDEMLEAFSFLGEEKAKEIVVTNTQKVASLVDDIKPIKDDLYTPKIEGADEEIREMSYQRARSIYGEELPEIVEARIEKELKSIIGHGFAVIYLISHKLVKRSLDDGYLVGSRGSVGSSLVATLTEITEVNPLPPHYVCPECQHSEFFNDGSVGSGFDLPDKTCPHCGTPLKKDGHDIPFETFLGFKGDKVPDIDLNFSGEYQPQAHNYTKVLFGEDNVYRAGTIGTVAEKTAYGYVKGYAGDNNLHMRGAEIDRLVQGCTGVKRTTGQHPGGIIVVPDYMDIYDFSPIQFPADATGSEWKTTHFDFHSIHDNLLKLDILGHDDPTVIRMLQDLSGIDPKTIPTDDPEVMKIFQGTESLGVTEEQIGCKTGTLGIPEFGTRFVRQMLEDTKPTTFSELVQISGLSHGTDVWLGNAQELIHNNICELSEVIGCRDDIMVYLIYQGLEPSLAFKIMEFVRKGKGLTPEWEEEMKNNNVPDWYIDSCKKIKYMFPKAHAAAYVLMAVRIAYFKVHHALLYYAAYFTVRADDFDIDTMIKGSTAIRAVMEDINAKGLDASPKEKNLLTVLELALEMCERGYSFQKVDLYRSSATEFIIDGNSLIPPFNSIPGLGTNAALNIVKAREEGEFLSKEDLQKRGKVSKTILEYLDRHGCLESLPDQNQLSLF
Procedure, shortened: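 PicoGreen fluorescence (ex 480–485/em 535–540 nm) reports dsDNA synthesized on ssM13Gori template with dNTPs/NTPs. Enzyme: holoenzyme rebuilt from purified PolC, beta subunit, SSB and primase. Compound preincubated before substrate addition; RT throughout.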

[12] = qHTS Validation Assay to Find Inhibitors of Chronic Active B-Cell Receptor Signaling (AID 485345; active = well fitted curve in the direction sought with a large enough effect in the main read-out, with a control signal flat, not every such curve was filed as active)
Procedure, shortened: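 TMD8 ABC-DLBCL cells stably carrying doxycycline-inducible IkappaBalpha–green luciferase fusion plus unfused red luciferase; compounds 46 uM to 3 nM, 4 h at 37C with doxycycline. Corrected green/red luminescence ratio normalized to 10 uM MG-132 and basal cell wells; curves fitted.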

[13] = biological target: Beta-2 adrenergic receptor (Homo sapiens) (UniProt P07550); assay: qHTS validation assay of beta-arrestin-biased ligands of beta2-adrenergic receptor (AID 485366)
Sequence of Beta-2 adrenergic receptor (Homo sapiens) (P07550 whole entry, looked up): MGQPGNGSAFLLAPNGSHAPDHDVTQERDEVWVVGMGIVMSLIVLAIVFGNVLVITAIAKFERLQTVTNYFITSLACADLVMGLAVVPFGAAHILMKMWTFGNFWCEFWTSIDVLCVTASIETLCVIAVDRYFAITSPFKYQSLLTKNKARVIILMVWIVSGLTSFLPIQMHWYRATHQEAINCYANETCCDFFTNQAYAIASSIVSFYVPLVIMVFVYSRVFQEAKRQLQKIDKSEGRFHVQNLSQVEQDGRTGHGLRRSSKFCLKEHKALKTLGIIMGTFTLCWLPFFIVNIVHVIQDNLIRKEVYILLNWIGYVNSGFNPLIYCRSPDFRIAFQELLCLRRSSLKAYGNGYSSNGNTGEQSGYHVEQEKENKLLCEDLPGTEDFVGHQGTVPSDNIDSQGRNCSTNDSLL
Procedure, shortened: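 Agonism was measured as beta-arrestin recruitment to recombinant beta2-AR, releasing tTA to drive luciferase. Cells were exposed for 18 hr at 37 degrees C to a series up to 46 microM. %Activity from corrected luminescence gave concentration-response curves.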

[14] = Quantitative high throughput screen for delayed death inhibitors of the malarial parasite plastid, 96 hour incubation (AID 488745);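 note: luciferase-expressing P. falciparum in erythrocytes at 2% hematocrit and 0.1% parasitemia; series mostly up to about 29 µM; nearly all actives have a fitted effect of over 70% in size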
Procedure, shortened: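 Readout is firefly luciferase luminescence from an integrated reporter in P. falciparum; lower signal marks inhibited growth. Cultures at 2% hematocrit and 0.1% parasitemia were treated with compound across two generations (96 h, 37 C, 5% CO2).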

[15] = Quantitative high throughput screen for delayed death inhibitors of the malarial parasite plastid, 48 hour incubation (AID 488752); note: nearly all actives have a fitted effect of over 65% in size
Procedure, shortened: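 First, compound was pinned into RPMI 1640 medium containing 0.5% Albumax. Next, reporter-parasite-infected erythrocytes were added to 2% hematocrit and 0.1% parasitemia. After 48 h at 37 C under 5% CO2, luciferase detection reagent was added and luminescence read.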

[16] = biological target: Thioredoxin reductase 1, cytoplasmic (Rattus norvegicus) (UniProt O89049); assay: qHTS Assay for Substrates of Mammalian Selenoprotein Thioredoxin Reductase 1 (TrxR1) (AID 488772);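 note: series mostly up to about 57 µM; a drop in NADPH fluorescence below the no-compound background marks a TrxR1 substrate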
Sequence of Thioredoxin reductase 1, cytoplasmic (Rattus norvegicus) (O89049 whole entry, looked up): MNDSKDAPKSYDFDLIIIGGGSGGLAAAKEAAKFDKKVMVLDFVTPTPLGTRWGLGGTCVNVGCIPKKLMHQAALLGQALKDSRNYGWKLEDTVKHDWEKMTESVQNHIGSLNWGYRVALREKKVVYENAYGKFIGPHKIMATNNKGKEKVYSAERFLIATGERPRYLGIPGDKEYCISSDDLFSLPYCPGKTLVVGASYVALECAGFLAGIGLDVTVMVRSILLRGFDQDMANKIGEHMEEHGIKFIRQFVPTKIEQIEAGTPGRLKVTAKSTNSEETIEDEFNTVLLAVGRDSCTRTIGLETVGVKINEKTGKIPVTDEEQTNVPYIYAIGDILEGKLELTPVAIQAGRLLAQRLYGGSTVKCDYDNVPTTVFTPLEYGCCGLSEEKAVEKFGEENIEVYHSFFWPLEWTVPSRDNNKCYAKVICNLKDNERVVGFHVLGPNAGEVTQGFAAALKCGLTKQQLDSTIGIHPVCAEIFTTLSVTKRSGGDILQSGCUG
Procedure, shortened: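 In this dual-purpose format, potential substrates are identified from the first fluorescence read after selenite addition, not from the 8-minute delta. Rat enzyme is preincubated with NADPH and then with compound at ~22 deg C.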

[17] = Cytometric Cell-Based qHTS for Inhibitors of the mTORC1 Signaling Pathway in MEF (Tsc2-/-, p53-/-) Cells (AID 2660);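 note: Tsc2 and p53 null MEFs carrying empty vector with compound for 24 h; percent of cells above a phospho-rpS6 to PI ratio cutoff in each well; series mostly up to about 38 µM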
Procedure, shortened: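 Immunofluorescence qHTS of rpS6 Ser235/236 phosphorylation: MEFs (Tsc2-/-, p53-/-) treated 24 h, 37 C, in DMEM + 10% FBS. Alexa-488 signal normalized to PI count, referenced to rapamycin (7.5 nM) and DMSO; PI cell number recorded for viability.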

[18] = biological target: Tumor susceptibility gene 101 protein (Homo sapiens) (UniProt Q99816); assay: qHTS Validation Assay for Iinhibitors of HIV-1 Budding by Blocking the Interaction of PTAP/TSG101 (AID 485342; calls by dose curve)
Sequence of Tumor susceptibility gene 101 protein (Homo sapiens) (Q99816 whole entry, looked up, the tested form may be a part): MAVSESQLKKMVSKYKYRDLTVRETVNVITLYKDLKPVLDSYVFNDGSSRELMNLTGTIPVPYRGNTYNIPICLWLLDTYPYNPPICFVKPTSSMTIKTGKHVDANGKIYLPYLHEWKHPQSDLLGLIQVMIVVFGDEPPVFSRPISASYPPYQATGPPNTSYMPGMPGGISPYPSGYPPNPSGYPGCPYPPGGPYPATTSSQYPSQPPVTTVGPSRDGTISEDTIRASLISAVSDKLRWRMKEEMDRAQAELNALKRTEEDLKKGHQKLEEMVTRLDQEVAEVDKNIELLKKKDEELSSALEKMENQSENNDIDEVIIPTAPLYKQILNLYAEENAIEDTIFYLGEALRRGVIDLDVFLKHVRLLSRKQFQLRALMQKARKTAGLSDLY
Procedure, shortened: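 FP read-out: FITC-PTAP peptide, 50 nM final, binding Tsg101 binding domain, 10 uM final; 20 min r.t.; 10 mM HEPES pH 7.5, 0.15 M NaCl, 0.01% Tween 20, 3 mM EDTA, 0.1 mM TCEP.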

[19] = biological target: ATP-dependent 6-phosphofructokinase (Trypanosoma brucei brucei) (UniProt O15648); assay: qHTS Validation Assay to Find Inhibitors of T. brucei phosphofructokinase (AID 485368); conditions: outcome: dose series up to 57.5 µM
Procedure, shortened: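 ADP-Glo luminescence, two-step: residual ATP depleted, then ADP converted to ATP for luciferase. Enzyme 1.25 nM, F6P 0.5 mM, ATP 0.1 mM, pH 8.0 TEA buffer, 45 min RT. Curves fitted and classed by quality and efficacy.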

Measured: Potency

CCCCNC(=O)NS(=O)(=O)c1ccc(C)cc1
not listed: [17] | [18] | [19]
inactive: all other assays above

O=C(O)CP(=O)(O)O
not listed: [5] | [9] | [11] | [14]
inactive: all other assays above

C#CCN(C)CCCOc1ccc(Cl)cc1Cl
not listed: [3] | [6] | [12] | [14]
inactive: all other assays above

N[C@@H](COP(=O)(O)O)C(=O)O
not listed: [5] | [17] | [19]
inactive: all other assays above

CN(C)C(=O)Oc1cccc([N+](C)(C)C)c1
not listed: [2] | [14] | [15] | [19]
inactive: all other assays above

Nc1c2c(nc3ccccc13)CCCC2O (centres undefined)
not listed: [2] | [6] | [9] | [19]
inactive: all other assays above

CC(=O)OC(C)C[N+](C)(C)C (centres undefined)
not listed: [5] | [17] | [19]
inactive: all other assays above

CNC1(C)C2CCC(C2)C1(C)C (centres undefined)
not listed: [2] | [19]
inactive: all other assays above

CC1=NS(=O)(=O)c2cc(Cl)ccc2N1
not listed: [2] | [9]
inactive: all other assays above

CC(C(=O)O)c1ccc(CC2CCCC2=O)cc1 (centres undefined)
not listed: [9] | [16] | [19]
inactive: all other assays above

CCN1CCC[C@H]1CNC(=O)c1c(O)c(Cl)cc(Cl)c1OC
not listed: [2] | [9] | [19]
inactive: all other assays above

CNCCC(Oc1ccccc1OC)c1ccccc1 (centres undefined)
not listed: [2] | [18] | [19]
inactive: all other assays above

CN(C)CC[C@@H](c1ccc(Br)cc1)c1ccccn1
not listed: [2] | [19]
inactive: all other assays above

CC(C)NCC(O)c1cc(O)cc(O)c1 (centres undefined)
not listed: [5] | [9] | [13] | [19]
inactive: all other assays above

CCN(CC)CC(=O)Nc1c(C)cccc1C
not listed: [5] | [17] | [18] | [19]
inactive: all other assays above

CC(=O)OCC1=C(C(=O)O)N2C(=O)[C@@H](NC(=O)Cc3cccs3)[C@H]2SC1
not listed: [5] | [19]
inactive: all other assays above
